The list is not random: actives were taken first. Their share in the collection is about 12%.
NS1 function inh: influenza NS1 inhibition; Potency, µM (top dose mostly 46.1 µM), for the others: top-dose activity, positive = more growth; hit rate 0.4% among 270,000; AID 2326; note: potency is the fitted concentration of half-maximal effect; actives are rising curves; nearly all actives have a fitted effect of over 50% in size
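OD600 was taken as the measure of yeast growth restored by compound in an NS1-expressing S. cerevisiae strain. Cells had been washed out of glucose medium and diluted 1:100 into galactose -URA medium, pH 6.0.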
CHX counter-1: counter-screen for Shiga toxin inhibitors: cycloheximide protein synthesis inhibition; max response, %; cell reporter, cycloheximide protein synthesis inhibition counterscreen; hit rate 12% among 300,000; AID 2314; in the data active = max response mostly above about 13%, no sharp cut-off; inactive = mostly below about 14%; note: read at 38.3 µM for the half of the compounds with a filed dose; 0% is about no effect
Shiga toxin inh: Shiga toxin inhibition. AID 2315. inhibition, % at 38.7 µM. hit rate 9.2% among 290,000. Vero cells, Shiga toxin protein synthesis inhibition reporter; in the data active = inhibition mostly above about 28%, no sharp cut-off; inactive = mostly below about 43%; note: 0% is about no effect
SARS PLP yeast: blocks SARS-CoV papain-like protease in a yeast assay; hit rate 0.19% among 330,000; Potency, µM (doses to about 32.9 µM), without a hit: at the highest dose activity, positive = growth rescue, hits mostly activators; S. cerevisiae expressing SARS-CoV PLpro, growth rescue; AID 485353; note: potency is the fitted concentration of half-maximal effect; 0% is about no effect; nearly all actives have a fitted effect of over 55% in size
CHX counter-2: protein synthesis counter-screen activity for Shiga toxin hits | Potency, µM (highest dose often 38.3 µM), without a hit: at the top dose activity (activation), most hits filed as activators | shares compounds with Shiga toxin inh | AID 2318 | Cycloheximide counterscreen, protein synthesis reporter, Shiga toxin assay | hit rate 3% among 510; note: potency is the fitted concentration of half-maximal effect; 0% is about no effect
* hit, by the source's call. Unless noted, calls come from the whole dose curve.

`O=C(COCc1cc(-c2ccc3c(c2)OCO3)on1)N1CCN(c2ccccc2)CC1` gave NS1 function inh -17%, CHX counter-1 7, Shiga toxin inh 40*, SARS PLP yeast -2% and CHX counter-2 1%.
Screening O=c1c2ccccc2sc2nc(C3CCCCC3)n(Cc3ccco3)c(=O)c12 returned NS1 function inh -45%, CHX counter-1 3, Shiga toxin inh 24*, SARS PLP yeast -4% and CHX counter-2 -1%.
Screening c1ccc(OCc2noc(CN3CCC(C4CCCCC4)C3)n2)cc1 (centres undefined) returned NS1 function inh -6%, CHX counter-1 -1, Shiga toxin inh 9 and SARS PLP yeast -2%.
CC(NC(=O)COC(=O)CN1C(=O)c2ccccc2C1=O)c1ccccc1 (centres undefined) was read as SARS PLP yeast 1%.
O=C(NCCc1csc(-c2cccnc2)n1)c1ccc(Cl)cc1 was read as NS1 function inh -5%, CHX counter-1 -2, Shiga toxin inh 21*, SARS PLP yeast 0% and CHX counter-2 inconclusive.
`COc1ccccc1NC(=O)CSc1nnc(-c2ccco2)n1Cc1ccco1` gave NS1 function inh -4%, CHX counter-1 -4, Shiga toxin inh 63*, SARS PLP yeast 3% and CHX counter-2 3%.
For Cc1ccc(S(=O)(=O)CCc2nnc(NC(=O)c3ccco3)s2)cc1 the results were CHX counter-1 2, Shiga toxin inh 16 and SARS PLP yeast 8%.
For COc1cccc(-n2c(C)nc3cc(C(=O)O)ccc32)c1 the results were NS1 function inh -6%, CHX counter-1 -1, Shiga toxin inh -7 and SARS PLP yeast 0%.
Screening O=C(NCCCO)/C(=C\c1ccco1)NC(=O)c1ccco1 returned NS1 function inh 2%, CHX counter-1 1, Shiga toxin inh 38*, SARS PLP yeast -6% and CHX counter-2 -1%.
O=C(c1ccco1)N1CCN(c2nc(C3CC3)nc3c2nnn3Cc2ccccc2Cl)CC1 was read as NS1 function inh 27%, CHX counter-1 6, Shiga toxin inh active, SARS PLP yeast -3% and CHX counter-2 1%.
For N#CC(c1cccc(Cl)c1)c1ncc(C(F)(F)F)cc1Cl (centres undefined) the results were NS1 function inh 9%, CHX counter-1 -1, Shiga toxin inh 1 and SARS PLP yeast 1%.
`Cc1ccc(NC(=O)c2cc(S(=O)(=O)N3CCCCC3)ccc2N2CCOCC2)cc1F` gave NS1 function inh 3%, CHX counter-1 1, Shiga toxin inh 31*, SARS PLP yeast 29% and CHX counter-2 -1%.
`CC[N+](CC)(CCO)CCCN1C(=O)C2CC=C(Cl)CC2C1=O` (centres undefined) gave NS1 function inh 1%, CHX counter-1 3, Shiga toxin inh 143*, SARS PLP yeast -1% and CHX counter-2 -3%.
Screening Cc1cccc(C(=O)NNC(=O)Nc2ccccc2)c1 returned CHX counter-1 2, Shiga toxin inh -2 and SARS PLP yeast 1%.
`COc1ccccc1-n1cnnc1SCC(=O)Nc1ccccc1` gave NS1 function inh 9%, CHX counter-1 1, Shiga toxin inh 62*, SARS PLP yeast 4% and CHX counter-2 6%.
For CCNC(=S)N/N=C/c1ccccc1[N+](=O)[O-] the results were NS1 function inh 4%, CHX counter-1 -1, Shiga toxin inh 9 and SARS PLP yeast 0%.
For Cc1c(C(=O)Nc2ccc(-c3nnc4n3CCCCC4)cc2)oc2ccc(Br)cc12 the results were NS1 function inh inconclusive, CHX counter-1 -4, Shiga toxin inh 14*, SARS PLP yeast -8% and CHX counter-2 inconclusive.
COc1ccccc1N(CCC#N)C(=O)CSc1nc(-c2ccccc2)cn1N was read as NS1 function inh 3%, CHX counter-1 -2, Shiga toxin inh 75*, SARS PLP yeast 4% and CHX counter-2 0%.
CC(=O)Nc1ccc(NC(=O)CSc2ccc(-c3ccc(-n4ccnc4)cc3)nn2)cc1 was read as SARS PLP yeast -2%.
Cc1cccc(N2CCN(C(=O)C3CCC(CNS(=O)(=O)c4cccs4)CC3)CC2)c1C (centres undefined) was read as NS1 function inh 11%, CHX counter-1 -2, Shiga toxin inh -9 and SARS PLP yeast -1%.

Screening data (PubChem)
